Experimental findings from PubChem BioAssay AID2763 (National Center for Advancing Translational Sciences (NCATS), 2010) are described below.

Records with an inconclusive call do not appear. A number with no mark means an inactive call. The source made the active and inactive calls. Calls follow the shape of the dose curve; as a rule, active = well fitted inhibition curve with a large enough effect; inconclusive = small, poorly fitted or top-dose-only effect, or effect the other way; inactive = no such curve, though single readings can be large or run the other way.
% is scaled to controls: 0 for no effect and ±100 for the full control effect; potency is read from the fitted curve at half-maximal effect.

The experiment is described as follows: Concentration response confirmation VP16 counterscreen for inhibitors of ROR gamma transcriptional activity. Also: nearly all actives have a fitted effect of over 70% in size. The conditions noted are these: Drosophila S2 Gal4-VP16 UAS-luciferase, luminescence, 20 h; series mostly up to 46.1 µM; activity change, negative = inhibition: at the top concentration. A digest of the protocol: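 Drosophila Schneider cells stably carrying Gal4-VP16 under metallothionein promoter plus UAS-Photinus luciferase. Compound preincubated 1 hr, then 700 uM copper sulfate induction for 20 hr at ambient temperature; luminescence read.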
On the technique in general: A counterscreen serves to expose hits that act by an unwanted route or on another target.
With `CCOC(=O)Cc1nnc(Nc2ccc(C(=O)NC)cc2)c2ccccc12`, the “activity change, negative = inhibition” value is -10.9%. For the molecule `COC(=O)c1ccc2nc(Nc3nc4ccc(F)cc4s3)sc2c1`, the Potency is 5.6 µM (active). As for `S=c1[nH]nc(-c2ccc(Cl)cc2Cl)n1-c1ccc2c(c1)OCCO2`, the “activity change, negative = inhibition” value is 0.595%.

With `Cc1ccc2nc(-c3ccc(NC(=O)COC(=O)c4ccc(=O)[nH]c4)cc3)sc2c1`, the Potency is 12.5 µM (active). For `COc1ccc(C(=O)Nc2scc(-c3ccc(Cl)cc3Cl)c2C(N)=O)cc1`, the “activity change, negative = inhibition” value was -28.8%. Turning to `Cc1nn(-c2ccccc2)c(C)c1C(=O)Nc1nnc(-c2ccco2)o1`, the Potency was 1.25 µM (active). Turning to `O=C(c1cc(-c2ccc(Cl)cc2)n[nH]1)N1CCc2ccccc2C1`, the “activity change, negative = inhibition” value is -9.01%. Consider `CCOC(=O)c1sc(NC(=O)c2sc(C)nc2C)nc1C`, for which the “activity change, negative = inhibition” value was -0.602%. Regarding `CCC(C)[C@H](NC(=O)NCc1ccco1)C(=O)O` (stereo partly specified), the “activity change, negative = inhibition” value is -8.74%. On to `Cc1nnc(SCC(=O)Nc2ccc(S(=O)(=O)Nc3ccc(Cl)nn3)cc2)s1`, for which the “activity change, negative = inhibition” value is -1.14%. On to `COc1ccc(C(CNC(=S)NCc2ccccc2)N2CCCC2)cc1` (stereo unspecified), for which the “activity change, negative = inhibition” value is 10.3%. As to `N=C1S/C(=C\c2ccco2)C(=O)N1c1nccs1`, the Potency was 0.396 µM (active). Take `Cc1cc(C)nc(-n2nc(C)cc2NC(=O)CNC(C)c2ccccc2)n1` (stereo unspecified): the Potency was 19.9 µM (active).

Consider `CCN(CC)C1CC(=O)N(c2cccc(C)c2)C1=O` (stereo unspecified), for which the Potency was 25 µM (active). Regarding `Cc1cc(C)c2[nH]c(C(=O)Nc3ccc4c(c3)OCO4)cc2c1`, the “activity change, negative = inhibition” value was -13.4%. On to `CCNC(=O)CCc1nc(-c2ccc(C(C)(C)C)cc2)no1`, for which the Potency is 4.45 µM (active). On to `O=C(COc1ccccc1Cl)NCCCN1CCOCC1`, for which the “activity change, negative = inhibition” value was -6.78%. For `CCN(CC)c1ccc2cc(-c3nc4ccccc4[nH]3)c(=O)oc2c1`, the Potency was 9.96 µM (active). Consider `CC1Oc2ccccc2N(CC(=O)NCCN2CCOCC2)C1=O` (stereo unspecified), for which the “activity change, negative = inhibition” value is -6.52%. `Cc1cccc(-c2nc3cc(NC(=O)C4CCCO4)ccc3o2)c1` (stereo unspecified): the Potency was 2.5 µM (active). As for `CCOc1cc(C)c(S(=O)(=O)NC2CCCCC2)cc1C`, the “activity change, negative = inhibition” value is -11.3%. For `CC(=O)c1cnc2nc(C(F)(F)F)nn2c1C`, the “activity change, negative = inhibition” value was 1.06%. For the molecule `Cc1c(CCC(=O)N[C@@H](CC(C)C)C(=O)O)c(=O)oc2cc3oc4c(c3cc12)CCCC4`, the Potency is 4.99 µM (active). As for `CCCCc1nnc(NC(=O)CS(=O)(=O)Cc2ccccc2)s1`, the “activity change, negative = inhibition” value is 7.82%. With `O=S(=O)(NCc1ccccn1)C(F)(F)F`, the Potency was 25 µM (active).

On to `COc1cccc(/C=C2\SC(=S)N(CCCC(=O)N3CCCC3)C2=O)c1`, for which the “activity change, negative = inhibition” value was 11.6%. `COCCC1CCCCN1C(=O)c1cc(COc2ccc(-n3cncn3)cc2)on1` (stereo unspecified): the Potency was 19.9 µM (active).

As to `O=C(CCCN1C(=O)/C(=C/c2ccccc2Cl)SC1=S)NNC(=O)c1ccc(Cl)cc1Cl`, the Potency is 4.45 µM (active). Take `S=c1[nH]c(-c2ccc(Br)cc2)cn1CCc1ccccc1`: the Potency was 14.1 µM (active).

As to `CN(Cc1ccccc1)c1ncnc2ccc(Br)cc12`, the “activity change, negative = inhibition” value is -13.1%. On to `Cc1ccc(S(=O)(=O)NCc2ccncc2)c(C)c1C`, for which the Potency is 3.97 µM (active).

Consider `CC(C)(C)S(=O)(=O)c1cnc2c(-c3ccc(F)cc3)cnn2c1N`, for which the Potency is 12.5 µM (active). Take `COc1ccc2[nH]c(C)c(CCN(Cc3cccs3)C(=S)Nc3ccccc3OC)c2c1`: the “activity change, negative = inhibition” value is 37.2%. With `Cc1nc2c(-c3ccccc3)cnn2c(N)c1-c1ccccc1`, the Potency was 11.2 µM (active). In the case of `COc1ccc(-c2nnc(-c3ccc(N(C)C)cc3)o2)cc1`, the “activity change, negative = inhibition” value was -19.3%. On to `C=CCn1c(SCC(=O)c2ccc(OC)cc2)nnc1-c1cc2cccc(OC)c2o1`, for which the “activity change, negative = inhibition” value is -9.07%.
